{
  "source": "PubChem BioAssay",
  "note": "Activity calls are given as the source filed them. The rule behind the calls is not given here.",
  "data": [
    {"test": "Brca1-Bard1 BiLC signal decrease – luminescence, single concentration, counter-screen for Mdm2/MdmX interaction inhibitor project, confirmation (AID 504668)", "conditions": "Brca1/Bard1 bimolecular luciferase complementation counterscreen, at 8 µM, stronger effect = higher value", "values": [
      {"compound": "COc1cc2c(ccc3cc(OC)c(OC)c(O)c32)cc1O", "inhibition": "31.4% (active)"},
      {"compound": "C/C(=N\\NC(=O)c1nnn(-c2nonc2N)c1CN(C)c1ccccc1)c1ccccc1O", "inhibition": "30.5% (active)"},
      {"compound": "COc1ccc2cc(C(=O)N/N=C/c3sc4ccccc4c3O)ccc2c1", "inhibition": "32.4% (active)"},
      {"compound": "Cc1ccc(/C=N/NC(=O)c2c(-c3ccccc3)noc2C)c(O)c1", "inhibition": "31.1% (active)"},
      {"compound": "CCN1CCN(Cc2ccc(NC(=O)c3ccc(C)c(NC(=O)c4cccc(-c5cn[nH]c(=O)c5)c4)c3)cc2C(F)(F)F)CC1", "inhibition": "32% (active)"},
      {"compound": "CCOC(=O)/C=C/C(=O)Nc1ccc(Oc2ccccc2)cc1", "inhibition": "24.1% (active)"},
      {"compound": "COc1ccc2[nH]c3c(N4CCC(O)(c5cccc(C(F)(F)F)c5)CC4)ncnc3c2c1", "inhibition": "32.1% (active)"},
      {"compound": "COc1ccc(C)cc1Nc1n[n+](-c2ccccc2)c(-c2c(OC)ccc3ccccc23)s1", "inhibition": "29% (active)"},
      {"compound": "CCCCNc1c(-c2ccc(OC)c(SC3CCCCC3)c2)nc2ccc(C)cn12", "inhibition": "28.6% (active)"},
      {"compound": "CCc1ccc(NC(=O)[C@H](Cc2c[nH]c3ccccc23)NC(=O)[C@@H]2Cc3ccccc3CN2)cc1", "inhibition": "24.1% (active)"},
      {"compound": "O=C(Nc1ccc(Cl)cc1)Nc1csc([N+](=O)[O-])c1", "inhibition": "30.6% (active)"},
      {"compound": "CC(C)[C@H](NC(=O)c1ccccc1Cl)C(=O)Nc1nc(-c2ccccn2)cs1", "inhibition": "35.6% (active)"},
      {"compound": "N#Cc1ccc(NC(=O)Nc2ccc(Oc3ccc(NC(=O)Nc4ccc(C#N)cc4)cc3)cc2)cc1", "inhibition": "35.1% (active)"},
      {"compound": "CCOc1ccccc1CNC(=O)c1cc2oc3ccccc3c2n1CC", "inhibition": "25.6% (active)"},
      {"compound": "CCOc1cc(NC(=O)c2ccco2)c(OCC)cc1NC(=O)COc1ccccc1C", "inhibition": "33.4% (active)"},
      {"compound": "CCOC(=O)c1cnc(-n2nc(C)cc2C)nc1NNc1nc(-c2ccccc2)cc(-c2ccccc2)n1", "inhibition": "25% (active)"},
      {"compound": "COc1ccc(/C=C2/SC(=S)N(CCCC(=O)Nc3cccc(O)c3)C2=O)cc1", "inhibition": "28.6% (active)"},
      {"compound": "COc1cccc(/C=N/NC(=O)c2c(C)nc3ccc(Br)cn23)c1O", "inhibition": "32.3% (active)"},
      {"compound": "Cc1ccc(C(=O)Nc2nc(-c3ccccn3)cs2)s1", "inhibition": "34.6% (active)"},
      {"compound": "CCOc1cc(/C=C2/NC(=O)N(CC(=O)Nc3cccc(C)c3)C2=O)ccc1OC", "inhibition": "32.2% (active)"},
      {"compound": "CC(=O)/C(C#N)=C1\\NC(=O)C(Cc2cc(Cl)ccc2Cl)S1", "note": "(stereo not given)", "inhibition": "31.2% (active)"},
      {"compound": "C=C(C(=O)Oc1ccccc1C(C)(C)C)c1ccccc1", "inhibition": "34% (active)"},
      {"compound": "C(=N\\Nc1nc(-c2ccccn2)nc2ccccc12)/c1ccccc1", "inhibition": "26.1% (active)"},
      {"compound": "C/C(=N\\NC(=O)c1cc2ccccc2cc1O)c1ccccn1", "inhibition": "24.3% (active)"},
      {"compound": "COc1cccc(/C=N/NC(=O)c2cc(-c3cccn3C)n[nH]2)c1O", "inhibition": "32.4% (active)"},
      {"compound": "CCOc1ccc2[nH]c3c(N4CCc5ccccc5C4)ncnc3c2c1", "inhibition": "35.8% (active)"},
      {"compound": "C/C(=N\\NC(=O)c1ccc(Cl)c(Cl)c1)c1ccccn1", "inhibition": "25.9% (active)"},
      {"compound": "O=C(CCCl)Nc1nc2c(s1)CCc1ccccc1-2", "inhibition": "24.6% (active)"},
      {"compound": "OC(CNCc1ccc(-c2ccccc2)cc1)c1ccccc1", "note": "(stereo not given)", "inhibition": "26.9% (active)"},
      {"compound": "Cc1ccc(S(=O)(=O)c2nc(S(=O)(=O)c3ccccc3)sc2N2CCN(C)CC2)cc1", "inhibition": "23.7% (active)"},
      {"compound": "O=c1c2ccccc2nc(-c2ccc(Cl)c(Cl)c2)n1O", "inhibition": "26.8% (active)"},
      {"compound": "COc1ccc(N/N=C(/N=Nc2nc(C)cc(=O)[nH]2)c2ccccc2)cc1", "inhibition": "30.7% (active)"},
      {"compound": "CCOC(=O)c1cccc2c1-c1ccccc1/C2=N/O", "inhibition": "30.6% (active)"},
      {"compound": "O=C(Nc1nc(-c2ccccn2)cs1)c1cccc(S(=O)(=O)N2CCOCC2)c1", "inhibition": "33.4% (active)"},
      {"compound": "CCN(CC)C(=O)CN1C(=O)/C(=C/c2ccccc2)SC1=S", "inhibition": "27.6% (active)"},
      {"compound": "O=C(CCl)Nc1cn(-c2ccccc2)nc1-c1ccccc1", "inhibition": "33.7% (active)"},
      {"compound": "Cc1c(Cl)cccc1N/C(SCC(=O)N1CCCCCC1)=C(/C#N)c1nc2ccccc2s1", "inhibition": "36% (active)"},
      {"compound": "CCCC(=O)NC(c1ccco1)c1cc(Cl)c2cccnc2c1O", "note": "(stereo not given)", "inhibition": "23.3% (active)"},
      {"compound": "CCOC(=O)C(CC)(CC)C(=O)/C=C/c1cccc(Br)c1", "inhibition": "29.2% (active)"},
      {"compound": "Cn1c(C(=O)NCc2cccs2)cc2oc3ccccc3c21", "inhibition": "27.7% (active)"}
    ]}
  ]
}
